Values joined by “and” are separate entries in the source; they are usually repeats but may differ in a detail not shown here. Identical values can stand only once. Screen size: about 5,500 compounds; about 2,000 (36%) were called active. Not shown: some 18% with an inconclusive outcome. Cut-off read from the data, not from the text of the source: active = normalized growth mostly below about 0.91 (no sharp cut-off); inconclusive = no clear call, values can overlap the other calls; inactive = mostly above about 0.92. The list shows a part of the results.
Assay: chemical genetic growth profiling, strain panel (AID 1159580);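 note: tested at 20 µM; growth read once vehicle control cultures reached saturation at 30 °C; 1 = growth at the plate median or of vehicle wells; lower values mean less growth of the strain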
Conditions: S. cerevisiae deletion strains, growth OD

Measured: normalized growth

C[C@]12CCC(=O)C=C1CCC1C2[C@@H](O)C[C@@]2(C)C1CC[C@]2(O)C(=O)CO (stereo partly drawn)
inactive: locus YAL013W, strain DEP1, hits give low values 1.02 | locus YAL021C, strain ccr4, hits give low values 0.984 | locus YAL026C, strain drs2, hits give low values 0.994 | locus YAL030W, strain snc1, hits give low values 1.01 | locus YBL061C, strain skt5, hits give low values 0.987 | locus YBR009C, strain hhf1, hits give low values 1 | locus YBR021W, strain FUR4, hits give low values 1.01 | locus YBR023C, strain chs3, hits give low values 0.979 | locus YBR171W, strain sec66, hits give low values 0.975 | locus YBR229C, strain ROT2, hits give low values 1.02 | locus YBR231C, strain swc5, hits give low values 1 | locus YBR279W, strain paf1, hits give low values 0.98 | locus YCL011C, strain gbp2, hits give low values 0.979 | locus YCL016C, strain dcc1, hits give low values 0.971 | locus YCL029C, strain bik1, hits give low values 0.995 | locus YCL069W, strain vba3, hits give low values 1 | locus YCR088W, strain abp1, hits give low values 0.993 | locus YDL005C, strain med2, hits give low values 0.99 | locus YDL035C, strain GPR1, hits give low values 1.02 | locus YDL040C, strain nat1, hits give low values 1.01 | locus YDL074C, strain BRE1, hits give low values 1.02 | locus YDL101C, strain DUN1, hits give low values 1.02 | locus YDL185W, strain tfp1, hits give low values 1 | locus YDL192W, strain arf1, hits give low values 0.99 | locus YDR001C, strain nth1, hits give low values 1 | locus YDR069C, strain doa4, hits give low values 0.993 | locus YDR101C, strain arx1, hits give low values 0.974 | locus YDR137W, strain rgp1, hits give low values 1.01 | locus YDR159W, strain sac3, hits give low values 0.948 | locus YDR162C, strain NBP2, hits give low values 1.02 | locus YDR195W, strain ref2 0.974 | locus YDR297W, strain sur2, hits give low values 1 | locus YDR318W, strain mcm21, hits give low values 1 | locus YDR334W, strain swr1, hits give low values 0.981 | locus YDR335W, strain msn5, hits give low values 0.987 | locus YDR388W, hits give low values 0.991 | locus YDR392W, strain spt3, hits give low values 0.899 | locus YDR502C, strain sam2, hits give low values 1.01 | locus YEL003W, strain gim4, hits give low values 1.01 | locus YEL037C, strain rad23, hits give low values 1 | locus YEL061C, strain CIN8 (second series), hits give low values 0.991 | locus YEL061C, strain CIN8, hits give low values 1.01 | locus YER015W, strain faa2, hits give low values 0.996 | locus YER016W, strain bim1, hits give low values 0.99 | locus YER110C, hits give low values 0.989 | locus YER111C, strain swi4, hits give low values 0.981 | locus YER155C, strain BEM2 (second series), hits give low values 1.01 | locus YER155C, strain BEM2, hits give low values 1.01 | locus YER167W, strain BCK2, hits give low values 1.01 | locus YFR010W, strain ubp6, hits give low values 1.01 | locus YGL078C, strain dbp3, hits give low values 0.984 | locus YGL086W, strain mad1, hits give low values 0.988 | locus YGL167C, strain pmr1, hits give low values 0.987 | locus YGL173C, strain kem1, hits give low values 0.975 | locus YGL227W, strain vid30, hits give low values 0.981 | locus YGL240W, strain doc1, hits give low values 0.971 | locus YGL248W, strain PDE1, hits give low values 1.02 | locus YGL253W, strain hxk2, hits give low values 0.99 | locus YGR078C, strain PAC10, hits give low values 1.03 | locus YGR135W, strain pre9, hits give low values 1.01 | locus YGR229C, strain SMI1, hits give low values 1.02 | locus YGR252W, strain gcn5, hits give low values 1.02 | locus YHR013C, strain ard1, hits give low values 0.969 | locus YHR027C, strain rpn1, hits give low values 1.01 | locus YHR030C, strain SLT2, hits give low values 1.01 and 0.975 | locus YHR079C, strain IRE1 (second series), hits give low values 0.997 | locus YHR079C, strain IRE1, hits give low values 0.99 | locus YHR094C, strain hxt1, hits give low values 0.988 | locus YHR129C, strain ARP1, hits give low values 1.02 | locus YHR142W, strain chs7, hits give low values 0.999 | locus YHR200W, strain rpn10, hits give low values 1.01 | locus YIL066C, strain RNR3, hits give low values 1.02 | locus YIL073C, strain SPO22, hits give low values 1.02 | locus YIL125W, strain kgd1, hits give low values 0.997 | locus YIR030C, strain dcg1, hits give low values 0.994 | locus YJL092W, strain hpr5, hits give low values 0.995 | locus YJL095W, strain BCK1 (second series), hits give low values 1 | locus YJL095W, strain BCK1, hits give low values 1.04 and 0.981 | locus YJL115W, strain asf1, hits give low values 0.992 | locus YJL129C, strain trk1, hits give low values 0.97 | locus YJL134W, strain LCB3, hits give low values 1.01 | locus YJL154C, strain vps35, hits give low values 0.991 | locus YJL164C, strain tpk1, hits give low values 1 | locus YJL166W, strain qcr8, hits give low values 1.02 | locus YJL168C, strain set2, hits give low values 0.999 | locus YJL187C, strain SWE1 (second series), hits give low values 1.02 | locus YJR043C, strain POL32, hits give low values 1.03 | locus YJR066W, strain TOR1, hits give low values 0.922

— PubChem BioAssay AID1159580 (chemical genetic matrix, 2015)
